# Inconclusive results are not listed. Active and inactive are the calls of the source. Calls follow the shape of the dose curve; as a rule, active = well fitted activation curve with a large enough effect in the repeat runs; inconclusive = weak or mixed curves; inactive = flat fitted curve, though single readings scatter.
# Assay: A CellTox Green Cytotoxicity Assay to monitor cytotoxicity in HEK293 cells - 32 hour (AID 1224881); also: nearly all actives have a fitted effect of over 40% in size
# Conditions: CellTox Green fluorescence; series mostly up to 76.8 µM; cytotoxicity increase: at the top concentration
# From the text: National Center for Advancing Translational Sciences [NCATS]
# NIH Chemical Genomics Center [NCGC]
# U.S. Environmental Protection Agency [EPA]
# National Institutes of Environmental Health Sciences [NIEHS]
# National Toxicology Program [NTP]
# Cell-based models are critical for drug discovery. Determining the natural cytotoxic effects resulting from test compounds is an essential research activity. A CellTox Green Cytotoxicity Assay to monitor cytotoxicity in real time of continues cell culture during 40 hours of the compound treatment was used to screen Tox21 10K library compounds in Hek293 cells. CellTox Green Cytotoxicity Assay is a nonlytic, homogeneous, biofluorescent method to measure cytotoxicity in cell culture after experimental manipulation. The assay system uses a proprietary asymmetric cyanine dye that is excluded from viable cells but preferentially stains the dead cell's DNA. […] Viable cells produce no appreciable increases in fluorescence. Therefore, the fluorescence signal produced by the binding interaction with dead cell DNA is proportional to cytotoxicity.
# The mixture of Hek293 cell suspension and reagents were dispensed at 600cells/6 ul/well in 1536-well tissue culture treated black solid bottom plates using a Multidrop dispenser. After the assay plates were incubated at a 37 C/5% CO2 incubator for 5 hours, 23 nL of compounds dissolved in DMSO, positive and negative controls was transferred to the assay plate by a pintool work station. The plates were incubated at 37 C for 40 hours. The fluorescence intensity were measured at 0h, 8h, 16h, 24h, 32h and 40h time points using ViewLux plate reader during compound treatment.
# % is scaled to controls: 0 for no effect and ±100 for the full control effect; potency is read from the fitted curve at half-maximal effect.
SMILES,cytotoxicity increase,Potency
CCNC(=O)NCCCOc1cccc(CN2CCCCC2)c1,-19% [at 35.3 µM] (inactive),
COc1cc([N+](=O)[O-])ccc1N,-5.32% (inactive),
CCOc1ccc(NC(=O)OC(C)C)cc1OCC,21.9% (inactive),
O=C(/C=C/c1ccccc1)NCCO,,6.74 µM (active)
CC1=NN(c2ccc(S(=O)(=O)O)cc2)C(=O)C1N=Nc1ccccc1 (stereo not given),0.486% (inactive),
CCCCC/C=C/CC(=O)OC,-6.93% (inactive),
CCCCCCCCC(=O)OCC,-0.879% (inactive),
Cc1cccc(NC(=S)N(C)C)c1,-11.8% (inactive),
CCC(C)N (stereo not given),-7.43% (inactive),
CCN1CN(CC)CN(CC)C1,-18.7% (inactive),
NC(=O)C1(N2CCCCC2)CCN(CCCC(=O)c2ccc(F)cc2)CC1,-4.57% [at 35.3 µM] (inactive),
C1=CCC(c2ccccc2)CC1 (stereo not given),0.147% (inactive),
C=C(C)C(=O)OCCCCCCOC(=O)C(=C)C,-14.1% (inactive),
CCCCOC(=O)C(C)OC(=O)CCC (stereo not given),5.7% (inactive),
O=C1c2ccccc2-c2ccccc21,-2.37% (inactive),
CN(C)CCCNCCC#N,-8.66% (inactive),
CC(=O)OCC(=O)[C@@]1(O)[C@H](OC(C)=O)C[C@H]2[C@@H]3CCC4=CC(=O)C=C[C@]4(C)[C@@]3(F)[C@@H](O)C[C@@]21C,2.58% [at 35.3 µM] (inactive),
Nc1cc(Cl)cc(S(=O)(=O)O)c1O,24.4% (inactive),
NS(=O)(=O)c1ccc(Cl)c(S(N)(=O)=O)c1,1.42% [at 35.3 µM] (inactive),
O=C(O)c1ccc(OCCN2CCCCC2)cc1,-16.6% [at 35.3 µM] (inactive),

SMILES,cytotoxicity increase,Potency
F[Si-2](F)(F)(F)(F)F,-1.34% (inactive),
NS(=O)(=O)c1cc2c(cc1Cl)NC(C(Cl)Cl)NS2(=O)=O (stereo not given),1.7% [at 35.3 µM] (inactive),
CCCCC(=O)N(C)C,-9.6% (inactive),
CC1(N)CCC(C(C)(C)N)CC1 (stereo not given),3.3% (inactive),
C=CC(C)(O)CC/C=C(\C)CC (stereo not given),-6.8% (inactive),
O=C(O)C(=O)Nc1cccc(-c2nn[nH]n2)c1,2.18% [at 35.3 µM] (inactive),
CC(C)=CC(C)(C)C,-9% (inactive),
COCC(=O)Nc1c(I)c(C(=O)NCC(O)CO)c(I)c(C(=O)N(C)CC(O)CO)c1I (stereo not given),-25.4% [at 35.3 µM] (inactive),
CCCCCCCCCCC,7.2% (inactive),
Cc1ccc(S(=O)(=O)NC(=O)NC2CCCCCCC2)cc1,4.36% [at 35.3 µM] (inactive),
CO[Si](CCCS)(OC)OC,5.14% (inactive),
O=C(O)c1ccccc1C(=O)OCc1ccccc1,-5.78% (inactive),
C/C=C(\C)C(=O)OCC/C=C\CC,0.504% (inactive),
CC(=O)N1CCN(c2ccc(O)cc2)CC1,-5.98% [at 35.3 µM] (inactive),
FC(F)(F)c1ccc(Cl)cc1Cl,-1.9% (inactive),
CC(C)(C)NCCO,3.27% (inactive),
O=C1OC(=O)c2ccccc21,1.13% (inactive),
CCCCC(CC)COC(=O)c1ccccc1 (stereo not given),-4.41% (inactive),
O=C1CC[C@H](C(=O)N2CCCCC2)N1,0.862% [at 35.3 µM] (inactive),
CO[Si](CCCCl)(OC)OC,1.18% (inactive),

# Source: PubChem BioAssay (Tox21)
